According to PubChem BioAssay AID652017 (The Scripps Research Institute Molecular Screening Center, 2013):
Among all 370,000 compounds or so, about 3,800 (1%) were called active. The sample as a whole holds a higher share of actives than the screen did. Values without a mark were called inactive. Rule as the data show it: active = activation above about 7.8%; inactive = the rest.

Experiment: SMARCA2 (BRM) function activators, primary screen, cell-based, luminescence, high throughput (AID 652017);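 also: 0% = vehicle wells and 100% = reference activator wells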
Settings: MG213 cells, MMTV-luciferase reporter, dexamethasone, overnight; at 9.1 µM; stronger effect = higher value
In the case of `CCOc1ccc(N(CC(=O)Nc2c(C)n(C)n(-c3ccccc3)c2=O)S(=O)(=O)c2ccc(Cl)s2)cc1`, the activation is reported as 3.83%. In the case of `CCC(CO)Nc1cccc2c1S(=O)(=O)N(Cc1cn(Cc3ccccc3C(F)(F)F)nn1)Cc1ccccc1O2` (stereo unspecified), the activation is reported as -1.93%. For `Cc1ccc(-c2nnc(SCC(=O)Nc3ccc(Oc4ccccc4)cc3)n2Cc2ccco2)cc1`, the activation was -4.83%. Work on `O=C(COc1ccc2c3c(c(=O)oc2c1)CCC3)NC1CCCCC1` yielded an activation of -1.03%. `CC(C)c1ccc(S(=O)(=O)NC2CCCC2)cc1` gave an activation of -1.52%. Work on `COCC1CCN(C(=O)C2CCC(=O)N(CC3CCCCC3)C2)CC1` (stereo unspecified) yielded an activation of -3.22%. In the case of `COc1ccc(NC(=O)c2sccc2SCC#N)cc1`, the activation is reported as 8.69% (active). `Cc1ccc(Cl)cc1NC(=O)C1CCN(S(C)(=O)=O)CC1` gave an activation of -0.58%. With `COc1ccc(C2CC=C(C(=O)O)C(c3ccccc3F)N2S(=O)(=O)c2ccc(C)cc2)cc1OC` (stereo unspecified) the activation was 0.02%. Compound `c1ccc(Cc2nn3c(Cn4cnc5ccccc54)nnc3s2)cc1` has an activation of -3.67%. Work on `Nc1[nH]c(/C=C2/CCCCC2n2[nH]c(=O)n(-c3ccccc3)c2=O)c(Cc2ccccc2)[n+]1Cc1ccccc1` (stereo unspecified) yielded an activation of -4.04%. For `CC(C)CCNC(=O)c1ccc2c(Cl)c3c(nc2c1)CCC3`, the activation was 10.7% (active). `Cc1cc(C)n2nc(C(=O)NC(C)(C)C)nc2n1` gave an activation of 1.51%. Work on `O=S(=O)(c1ccc(F)cc1)n1ccc(-c2cnc(-c3ccccc3)s2)n1` yielded an activation of 0.36%. `CCc1cc(C(c2ccccc2OC)N2CCOCC2)c(NC(=O)c2ccccc2)s1` (stereo unspecified) showed an activation of -0.4%. `COc1cccc(/C=C/C(=O)Nc2ccc3c(c2)OCCO3)c1` gave an activation of 5.29%. In the case of `CC(C)(C)N1CC(c2nc3ccccc3n2Cc2ccc(F)cc2)CC1=O` (stereo unspecified), the activation is reported as 4.59%. For `Cc1cc(C)c2nc(NC(=O)C3CCCO3)sc2c1` (stereo unspecified), the activation was 7.96% (active). `CCOC(=O)C(C)n1cnc2c(nnn2-c2ccc(F)cc2)c1=O` (stereo unspecified) gave an activation of 0.38%. In the case of `CN(C)C(=S)N=c1ssc(=S)n1Cc1ccco1`, the activation is reported as 8.22% (active). `Cc1ccc(Cn2cc(COC(=O)N(C)Cc3ccccc3)nn2)cc1` showed an activation of -1.94%. With `Cc1ccc(-n2c(SCC(=O)Nc3ccc(S(=O)(=O)Nc4nccs4)cc3)nnc2-c2ccncc2)cc1` the activation was -0.03%. With `O=C(c1cc(-c2ccccc2O)on1)N1CCCC1` the activation was 8.63% (active). In the case of `Cc1cccc(C(=O)Nc2c(-c3ccc(F)cc3)nc3ncccn23)c1`, the activation is reported as -2.99%. In the case of `COc1cccc2cc(/C(C)=N/NC(=O)c3ccco3)oc12`, the activation is reported as 5.77%. For `Cc1cccc(C(=O)N2CCN(S(=O)(=O)N3CCCCC3)CC2)c1`, the activation was 3.31%.
